Shiga inhibitor: inhibitors of Shiga toxin in Vero cells | inhibition, % at 38.7 µM | AID 2315 | 290,000 compounds, 9.2% hits | Vero cells, Shiga toxin protein synthesis inhibition reporter; in the data active = inhibition mostly above about 28%, no sharp cut-off; inactive = mostly below about 43%; also: 0% is about no effect
SARS PLP yeast: SARS-CoV PLP inhibition in yeast; S. cerevisiae expressing SARS-CoV PLpro, growth rescue; Potency, µM (titrated, usually from 32.9 µM), for inactives: at the top dose activity, positive = growth rescue, most hits filed as activators; 330,000 compounds, 0.19% hits; AID 485353; calls by dose curve; also: potency is read from the fitted curve at half-maximal effect; 0% is about no effect; nearly all actives have a fitted effect of over 55% in size
NS1 function inh: influenza NS1 inhibition. Potency, µM (top dose mostly 46.1 µM), for inactives: top-dose activity, positive = more growth. 270,000 compounds, 0.4% hits; calls by dose curve; also: potency is read from the fitted curve at half-maximal effect; actives are rising curves; nearly all actives have a fitted effect of over 50% in size
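OD600 was taken as the measure of yeast growth restored by compound in an NS1-expressing S. cerevisiae strain. Cells had been washed out of glucose medium and diluted 1:100 into galactose -URA medium, pH 6.0.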
Tb PYK inh: inhibitors of Trypanosoma brucei pyruvate kinase; Q57TT1; TbPYK enzyme, Kinase-Glo Plus ATP luminescence, 45 min; Potency, µM (series often up to 76.8 µM), inactives show at the top dose activity, negative = inhibition, hits mostly inhibitors; 410,000 compounds, 0.12% hits; AID 624173; also: potency is read from the fitted curve at half-maximal effect; % is scaled to controls: 0 for no effect and ±100 for the full control effect; nearly all actives have a fitted effect of over 50% in size
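ADP (130 uM final) triggers the TbPYK reaction after compound addition; incubation is 45 min at room temperature. Kinase-Glo Plus is then added and luminescence imaged. Normalized data are fitted to concentration-effect curves.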
Cycloheximide cs: affects cycloheximide protein synthesis inhibition readout, counter-screen; 300,000 compounds, 12% hits; cell reporter, cycloheximide protein synthesis inhibition counterscreen; max response, %; in the data active = max response mostly above about 13%, no sharp cut-off; inactive = mostly below about 14%; also: read at 38.3 µM for the half of the compounds with a filed dose; 0% is about no effect
LmPK inhibitor: LmPK (Leishmania mexicana) enzyme inhibition. 290,000 compounds, 0.37% hits. AID 1721. Q27686. Potency, µM (top dose mostly 57.5 µM), for the others: top-dose activity change, negative = inhibition, most hits filed as inhibitors. purified LmPK, Kinase-Glo ATP luminescence, 1 h; also: potency is read from the fitted curve at half-maximal effect; % is scaled to controls: 0 for no effect and ±100 for the full control effect
Target sequence (Q27686 whole entry, looked up): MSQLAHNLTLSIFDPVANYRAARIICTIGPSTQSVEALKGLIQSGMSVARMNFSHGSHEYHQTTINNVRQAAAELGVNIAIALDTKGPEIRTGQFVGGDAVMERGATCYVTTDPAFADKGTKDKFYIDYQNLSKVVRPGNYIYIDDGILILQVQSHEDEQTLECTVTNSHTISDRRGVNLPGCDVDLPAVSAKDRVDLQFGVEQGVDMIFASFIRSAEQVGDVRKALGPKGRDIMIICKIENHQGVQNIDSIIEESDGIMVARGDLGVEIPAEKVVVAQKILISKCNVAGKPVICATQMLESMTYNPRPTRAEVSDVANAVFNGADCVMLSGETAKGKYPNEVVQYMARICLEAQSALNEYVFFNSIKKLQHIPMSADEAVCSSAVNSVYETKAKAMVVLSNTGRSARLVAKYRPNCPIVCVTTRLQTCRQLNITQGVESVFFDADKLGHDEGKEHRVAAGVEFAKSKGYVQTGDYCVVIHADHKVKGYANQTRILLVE
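ATP generated from ADP (0.1 mM) and PEP (0.5 mM) by 0.1 nM LmPK over 1 h at room temperature (pH 7.2 imidazole buffer) was detected by coupled luciferase luminescence. Values were normalized to uninhibited and no-enzyme wells.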
The depositor's hits bear a star; ? = inconclusive; · = not tested or not shown; [ ] = remark or other dose. This is one part of a sample in which hits are shown more often than they occur. Unless noted, calls follow the shape of the dose curve; as a rule, active = well fitted curve in the direction sought with a large enough effect; inconclusive = small, poorly fitted or top-dose-only effect, or another doubt; inactive = no such curve, though single readings can be large; an effect the other way counts as inactive or inconclusive.

SMILES	Shiga inhibitor	SARS PLP yeast	NS1 function inh	Tb PYK inh	Cycloheximide cs	LmPK inhibitor
CCOc1ccc(Cl)cc1/C=N/NC(=O)c1ccccc1	65*	-11%	4%	1%	29*	6%
CC(C)CCN1CN(S(=O)(=O)c2cccs2)c2nc3ccccc3nc21	-7	7%	-5%	2%	11	6%
CCc1nc2cccnc2n1-c1ccc(CC(=O)Nc2cccc(C)c2C)cc1	·	·	·	2%	·	·
N/C(=N\OC(=O)Cc1ccccc1)c1ccccc1Cl	94*	1%	·	0%	59*	-2%
OCC1OC(n2ccc3c(SCc4ccccc4)ncnc32)C(O)C1O (configuration not stated)	·	·	·	-9%	·	·
O=C(c1ccccn1)c1cc2ccccc2n1S(=O)(=O)c1ccccc1	43*	-19%	12%	-1%	26*	2%
O=c1c2ccccc2nnn1CSc1ccccc1F	55*	1%	-15%	-7%	63*	?
CCS(=O)(=O)C1=NN2C(=N)/C(=C\c3ccc(OS(=O)(=O)c4ccccc4)cc3)C(=O)N=C2S1	38	23%	-3%	0%	33*	2%
COC(=O)c1cc2sc(C)cc2n1Cc1nc(-c2cccc(Br)c2)oc1C	·	·	·	-5%	·	·
COc1cc(NS(=O)(=O)c2ccc(NC(=O)COc3ccc(C)cc3C)cc2)nc(OC)n1	-17	-2%	26%	-1%	7	4%
CC(C)c1ccc(O)c(C(=O)c2cnn(-c3ccccc3)c2)c1	·	·	·	5%	·	·
C/C=C/c1ccc(OCC(=O)Nc2cc(S(=O)(=O)N3CCOCC3)ccc2N2CCCC2)c(OC)c1	·	-1%	·	-1%	·	·
COc1nc(-c2ccccc2)cc(-c2ccc(OC)c(OC)c2)n1	56*	-18%	-5%	8%	21	-7%
COc1ccc(-c2cc(C(=O)N3CCCC3)no2)cc1OC	86*	-6%	-10%	4%	20*	0%
CN(Cc1ccc2ccccc2c1)C(=O)c1ccc(C(F)(F)F)cc1	28	-11%	-19%	1%	-4	0%
CS(=O)(=O)N1CCc2cc(C(=O)OCC(=O)c3ccccc3)ccc21	49	-3%	-6%	-1%	23*	7%
Nc1c(C(=O)N2CCOCC2)oc2ccccc12	15	-1%	-3%	1%	18*	1%
O=C(NCCNC(=O)c1ccc(Cl)cc1Cl)c1ccc(Cl)cc1Cl	·	·	·	-6%	·	·
O=C(Nc1ccccc1)N1CCC(c2ccccc2)C1 (configuration not stated)	83*	9%	-71%	0%	39*	-3%
O=c1c2ccccc2sn1-c1nccs1	2	-1%	·	5.6µM*	2	0%
CCC(=O)N1CCCN(S(=O)(=O)c2ccc(C)cc2)C1c1ccc(OC)cc1 (configuration not stated)	-16	-1%	-8%	4%	-3	-9%
Cc1ccc(NC(=O)NCCCCc2ccccc2)cc1	29*	-6%	4%	0%	17	-6%
Nc1ccc(Nc2nc3ccccc3[nH]2)cc1	-6	6%	12%	-2%	6	-7%
O=C(Nc1ccccc1C(F)(F)F)c1ncoc1-c1ccco1	·	·	·	7%	·	·
CC(C)OC(=O)CC12CN3CC(CC(=O)OC(C)C)(CN(C1)C(=O)c1ccccc1C3=O)C2=O	-11	8%	1%	-8%	-4	0%
SMILES	Shiga inhibitor	SARS PLP yeast	NS1 function inh	Tb PYK inh	Cycloheximide cs	LmPK inhibitor
Cc1cc(Cl)cc2sc(NC(=O)c3ccco3)nc12	50*	-2%	-13%	4%	51*	0%
Cc1cc(C)c(C(O)c2ncc(-c3cccc(F)c3)[nH]2)c(C)c1 (configuration not stated)	·	·	·	0%	·	·
CC(C)c1cc(C(=O)O)c2cnn(C(C)C)c2n1	16	-1%	1%	-16%	-2	-2%
CC(C)c1onc(-c2c(Cl)cccc2Cl)c1COc1ccc(/C=C/c2cccc(C(=O)O)c2)c(Cl)c1	60*	·	·	0%	36*	·
O=C(NCC1CCCO1)c1cc2cc(F)ccc2[nH]1 (configuration not stated)	38*	0%	6%	-10%	27*	-3%
Oc1ccccc1C1NN=C(c2ccccc2)S1 (configuration not stated)	56*	-5%	-14%	-8%	33*	-13%
CCCCc1nc2c(c3c1C[C@H](C)OC3)CN(C(=O)NCCc1c[nH]c3ccccc13)CC2	·	·	·	·	·	-2%[11.5 µM]
CCOC(=O)Nc1ccc2c(C)cc(=O)oc2c1	60*	?	?	-4%	30*	-13%
Cc1nn(C)cc1CNC(=O)/C=C/c1cnn(C)c1	9	6%	7%	-2%	-2	-5%
Cc1ccc(C(=O)Nc2ccc(F)cc2F)o1	34	-4%	-8%	6%	44*	-23%
COc1nc(Nc2ccc3c(c2)OCO3)nc(OC)n1	51*	-25%	-37%	-1%	17	-1%
COc1cc(C(=O)NC(CCSC)C(=O)OCC(=O)C(C)(C)C)cc(OC)c1OC (configuration not stated)	53*	0%	·	4%	30	0%
O=c1[nH]c2ccc(S(=O)(=O)N3CCN(S(=O)(=O)c4ccc5c(c4)OCCO5)CC3)cc2[nH]c1=O	-4	·	·	·	-7	·
Cc1cc(/C=C2\NC(=O)N(Cc3ccc(Cl)cc3)C2=O)c(C)n1C	-2	13%	15%	-9%	-1	-7%
COc1ccc(NC(=O)c2csc(C)c2)cc1OC	30*	-3%	0%	-1%	25*	-6%
O=C1C(Cl)=C(Sc2nnc3c4ccccc4c4ccccc4c3n2)C(=O)c2ccccc21	·	·	3%	·	·	·
CCCOc1ccc(CN(C(=O)Cc2coc3ccc(CC)cc23)C2CCS(=O)(=O)C2)cc1 (configuration not stated)	·	·	·	1%	·	·
CC(=Nc1ccccc1O)c1sc2ccccc2c1O	67*	-3%	-74%	2%	33*	4%
CC(=O)Oc1cc2c3c(c1)/C(=C1/SC(=S)NC1=O)C(=O)N3C(C)(C)C=C2C	-8	0%	5%	-7%	-5	-10%
CC(=O)Nc1ccccc1OCc1nnc(-c2cccs2)o1	21	-2%	-7%	-9%	7	-1%
O=C(Nc1cccc([N+](=O)[O-])c1)c1ccn[nH]1	76*	-9%	·	-2%	60*	-7%
C/C(=N/NC(=O)c1ccco1)c1cccnc1	29	-1%	·	-16%	26	-11%
O=C1c2ccccc2NC(c2ccc(O)cc2)N1/N=C/c1ccc(O)cc1 (configuration not stated)	43*	-4%	19%	4%	19*	1%
COc1ccc(C2/C=C\CN(C(=O)CC(C)(C)C)C(C)C(=O)N2Cc2ccc(F)cc2)cc1 (configuration not stated)	-7	·	·	·	6	·
Nc1c(C(=O)N2CCOCC2)sc2nc3c(cc12)CCCC3	21	-15%	-11%	?	18*	?
CCCC(=O)Nc1ccc2c(c1)nc1n2CCN(C2CCCCC2)C1	4	-1%	4%	-6%	2	-1%
CC(=O)c1sc(Nc2cccc(C)c2)nc1C	91*	-1%	-13%	-4%	46*	-5%

Screening data (PubChem)
